The record followed here is ChEMBL document CHEMBL1961873, “Compounds: GSK PKIS; Assays: Nanosyn kinase panel” (2012).

Test [1] relates to Tyrosine-protein kinase ABL1 (Homo sapiens), P00519 [T315I]. The settings on record: at 1 µM.
In test [2] the test system is Tyrosine-protein kinase ABL1 (Homo sapiens), P00519 [Y253F]. Particulars: at 0.1 µM.
Test [3] shares this test system. Particulars: at 1 µM.
The target of test [4] is Tyrosine-protein kinase ABL1 (Homo sapiens) (UniProt P00519). The settings on record: at 0.1 µM.
The target is the same in test [5]. The settings on record: at 1 µM.
In test [6] the target is ALK tyrosine kinase receptor (Homo sapiens) (UniProt Q9UM73). Particulars: at 0.1 µM.
For test [7] the target is unchanged. The settings on record: at 1 µM.
The target in test [8] is Tyrosine-protein kinase ABL2 (Homo sapiens) (UniProt P42684). Particulars: at 0.1 µM.
For test [9] the target is unchanged. The settings on record: at 1 µM.
In test [10] the target is Tyrosine-protein kinase receptor UFO (Homo sapiens) (UniProt P30530). The settings on record: at 0.1 µM.
Test [11] has the same target. The settings on record: at 1 µM.
The target of test [12] is Tyrosine-protein kinase Blk (Homo sapiens) (UniProt P51451). The settings on record: at 0.1 µM.
For test [13] the target is unchanged. The settings on record: at 1 µM.
In test [14] the target is T1, Cytoplasmic tyrosine-protein kinase BMX (Homo sapiens) (UniProt P51813).
T1 sequence (whole entry): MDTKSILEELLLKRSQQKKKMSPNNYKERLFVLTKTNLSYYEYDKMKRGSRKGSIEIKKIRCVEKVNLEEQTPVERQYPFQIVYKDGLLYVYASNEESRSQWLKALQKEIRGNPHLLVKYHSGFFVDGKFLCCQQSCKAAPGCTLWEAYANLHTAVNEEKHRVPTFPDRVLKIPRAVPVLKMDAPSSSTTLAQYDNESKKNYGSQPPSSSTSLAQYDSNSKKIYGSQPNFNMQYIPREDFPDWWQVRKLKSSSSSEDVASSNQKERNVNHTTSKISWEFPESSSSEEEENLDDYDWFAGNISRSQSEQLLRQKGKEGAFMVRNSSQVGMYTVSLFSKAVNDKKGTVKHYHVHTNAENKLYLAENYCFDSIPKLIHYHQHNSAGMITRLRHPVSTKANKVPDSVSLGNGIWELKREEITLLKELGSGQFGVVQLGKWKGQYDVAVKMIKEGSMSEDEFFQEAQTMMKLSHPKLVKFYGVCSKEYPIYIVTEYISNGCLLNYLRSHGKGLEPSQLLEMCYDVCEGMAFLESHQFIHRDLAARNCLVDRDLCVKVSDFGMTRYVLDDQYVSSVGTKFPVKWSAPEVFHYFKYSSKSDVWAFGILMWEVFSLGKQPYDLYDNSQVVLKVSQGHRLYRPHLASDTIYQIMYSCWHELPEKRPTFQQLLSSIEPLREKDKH
The settings on record: at 0.1 µM.

In test [15] the target is T1, Cytoplasmic tyrosine-protein kinase BMX (Homo sapiens). The settings on record: at 1 µM.
The target of test [16] is Protein-tyrosine kinase 6 (Homo sapiens) (UniProt Q13882). Particulars: at 0.1 µM.
Test [17] has the same target. The settings on record: at 1 µM.
The target in test [18] is Tyrosine-protein kinase BTK (Homo sapiens) (UniProt Q06187). The settings on record: at 0.1 µM.
The target is the same in test [19]. The settings on record: at 1 µM.
For test [20], the target named is Tyrosine-protein kinase CSK (Homo sapiens) (UniProt P41240). Particulars: at 0.1 µM.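 Note: value given is the averaged percent inhibition of CSK kinase activity, from the GSK PKIS kinase inhibitor set screening panel.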

Where “and” joins values, the source holds several entries; their conditions need not be identical. Equal entries are not always repeated.

Tyrosine-protein kinase BTK (Homo sapiens), sequence (Q06187 whole entry): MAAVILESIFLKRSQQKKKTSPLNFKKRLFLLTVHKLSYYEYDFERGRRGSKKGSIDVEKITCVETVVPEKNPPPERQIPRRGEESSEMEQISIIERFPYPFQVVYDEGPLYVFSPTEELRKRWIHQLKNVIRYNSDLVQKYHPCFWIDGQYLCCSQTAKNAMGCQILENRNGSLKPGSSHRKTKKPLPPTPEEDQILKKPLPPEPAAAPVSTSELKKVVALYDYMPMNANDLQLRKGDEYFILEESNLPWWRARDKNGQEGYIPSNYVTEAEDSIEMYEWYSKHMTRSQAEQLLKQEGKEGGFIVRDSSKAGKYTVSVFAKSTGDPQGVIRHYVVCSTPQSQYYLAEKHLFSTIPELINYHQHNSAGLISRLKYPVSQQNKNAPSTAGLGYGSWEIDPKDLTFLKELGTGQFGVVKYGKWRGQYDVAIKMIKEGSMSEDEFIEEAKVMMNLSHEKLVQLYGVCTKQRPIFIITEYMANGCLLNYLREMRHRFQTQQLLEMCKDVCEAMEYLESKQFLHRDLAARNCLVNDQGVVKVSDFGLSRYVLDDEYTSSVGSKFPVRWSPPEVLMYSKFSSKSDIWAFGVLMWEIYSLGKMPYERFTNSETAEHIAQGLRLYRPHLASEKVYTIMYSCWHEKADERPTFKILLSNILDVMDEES
Tyrosine-protein kinase Blk (Homo sapiens), sequence (P51451 2-505 limits assumed): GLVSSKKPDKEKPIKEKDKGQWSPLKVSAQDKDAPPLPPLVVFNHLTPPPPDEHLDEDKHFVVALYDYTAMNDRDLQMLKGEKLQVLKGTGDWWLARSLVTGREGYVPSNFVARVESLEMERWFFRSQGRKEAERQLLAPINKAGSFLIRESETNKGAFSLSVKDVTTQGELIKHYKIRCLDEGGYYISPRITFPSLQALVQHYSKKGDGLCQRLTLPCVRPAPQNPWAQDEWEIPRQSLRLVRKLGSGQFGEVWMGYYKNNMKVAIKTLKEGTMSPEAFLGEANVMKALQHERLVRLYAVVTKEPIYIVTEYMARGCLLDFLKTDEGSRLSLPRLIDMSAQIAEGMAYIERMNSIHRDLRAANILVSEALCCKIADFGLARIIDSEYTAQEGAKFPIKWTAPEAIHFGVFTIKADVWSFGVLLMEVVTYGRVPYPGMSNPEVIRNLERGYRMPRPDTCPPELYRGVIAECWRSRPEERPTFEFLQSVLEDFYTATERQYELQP
Protein-tyrosine kinase 6 (Homo sapiens), sequence (Q13882 whole entry, looked up): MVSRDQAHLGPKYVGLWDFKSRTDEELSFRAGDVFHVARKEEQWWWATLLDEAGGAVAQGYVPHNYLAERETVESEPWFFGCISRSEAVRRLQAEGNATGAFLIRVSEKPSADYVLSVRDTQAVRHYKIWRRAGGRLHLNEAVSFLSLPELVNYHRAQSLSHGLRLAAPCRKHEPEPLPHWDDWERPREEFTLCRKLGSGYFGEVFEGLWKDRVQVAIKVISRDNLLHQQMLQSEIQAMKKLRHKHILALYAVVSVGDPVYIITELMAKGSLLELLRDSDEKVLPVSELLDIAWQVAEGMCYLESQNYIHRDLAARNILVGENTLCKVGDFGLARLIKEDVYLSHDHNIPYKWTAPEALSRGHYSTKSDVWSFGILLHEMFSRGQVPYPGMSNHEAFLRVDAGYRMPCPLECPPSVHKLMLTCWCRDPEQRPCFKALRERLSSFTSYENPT
Tyrosine-protein kinase receptor UFO (Homo sapiens), sequence (P30530 whole entry): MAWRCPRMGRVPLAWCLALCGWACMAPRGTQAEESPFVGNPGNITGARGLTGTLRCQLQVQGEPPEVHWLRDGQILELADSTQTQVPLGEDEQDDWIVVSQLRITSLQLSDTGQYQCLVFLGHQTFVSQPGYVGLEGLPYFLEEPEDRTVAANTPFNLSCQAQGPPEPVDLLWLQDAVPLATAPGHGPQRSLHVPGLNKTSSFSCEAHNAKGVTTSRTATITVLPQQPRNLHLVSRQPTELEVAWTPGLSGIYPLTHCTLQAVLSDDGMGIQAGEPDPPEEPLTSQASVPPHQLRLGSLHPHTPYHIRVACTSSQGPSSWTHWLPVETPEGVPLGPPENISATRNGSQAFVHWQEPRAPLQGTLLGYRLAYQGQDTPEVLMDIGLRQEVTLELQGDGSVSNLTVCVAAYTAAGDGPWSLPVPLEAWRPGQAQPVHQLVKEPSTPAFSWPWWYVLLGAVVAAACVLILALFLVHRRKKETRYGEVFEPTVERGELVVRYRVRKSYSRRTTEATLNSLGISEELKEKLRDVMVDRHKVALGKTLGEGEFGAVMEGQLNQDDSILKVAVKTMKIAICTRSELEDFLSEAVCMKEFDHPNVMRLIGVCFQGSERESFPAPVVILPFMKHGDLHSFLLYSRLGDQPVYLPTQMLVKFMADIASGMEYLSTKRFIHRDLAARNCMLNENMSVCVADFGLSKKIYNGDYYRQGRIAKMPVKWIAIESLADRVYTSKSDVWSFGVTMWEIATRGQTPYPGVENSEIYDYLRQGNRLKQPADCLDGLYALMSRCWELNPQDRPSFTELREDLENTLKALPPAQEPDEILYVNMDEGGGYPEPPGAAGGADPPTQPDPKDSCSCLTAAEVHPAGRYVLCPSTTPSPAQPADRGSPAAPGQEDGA
Tyrosine-protein kinase CSK (Homo sapiens), sequence (P41240 2-450 limits assumed): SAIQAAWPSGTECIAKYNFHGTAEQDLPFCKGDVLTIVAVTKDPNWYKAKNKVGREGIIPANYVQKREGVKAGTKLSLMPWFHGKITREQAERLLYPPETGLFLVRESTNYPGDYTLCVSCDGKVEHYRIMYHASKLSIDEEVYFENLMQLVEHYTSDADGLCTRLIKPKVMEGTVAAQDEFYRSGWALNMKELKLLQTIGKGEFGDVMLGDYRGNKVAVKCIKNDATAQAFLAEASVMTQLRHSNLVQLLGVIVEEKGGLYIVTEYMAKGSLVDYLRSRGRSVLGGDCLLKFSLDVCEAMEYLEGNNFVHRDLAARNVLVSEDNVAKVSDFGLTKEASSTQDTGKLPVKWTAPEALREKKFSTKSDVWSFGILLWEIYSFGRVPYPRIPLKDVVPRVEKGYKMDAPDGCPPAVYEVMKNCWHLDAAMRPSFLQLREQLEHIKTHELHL
ALK tyrosine kinase receptor (Homo sapiens), sequence (Q9UM73 19-1620 limits assumed): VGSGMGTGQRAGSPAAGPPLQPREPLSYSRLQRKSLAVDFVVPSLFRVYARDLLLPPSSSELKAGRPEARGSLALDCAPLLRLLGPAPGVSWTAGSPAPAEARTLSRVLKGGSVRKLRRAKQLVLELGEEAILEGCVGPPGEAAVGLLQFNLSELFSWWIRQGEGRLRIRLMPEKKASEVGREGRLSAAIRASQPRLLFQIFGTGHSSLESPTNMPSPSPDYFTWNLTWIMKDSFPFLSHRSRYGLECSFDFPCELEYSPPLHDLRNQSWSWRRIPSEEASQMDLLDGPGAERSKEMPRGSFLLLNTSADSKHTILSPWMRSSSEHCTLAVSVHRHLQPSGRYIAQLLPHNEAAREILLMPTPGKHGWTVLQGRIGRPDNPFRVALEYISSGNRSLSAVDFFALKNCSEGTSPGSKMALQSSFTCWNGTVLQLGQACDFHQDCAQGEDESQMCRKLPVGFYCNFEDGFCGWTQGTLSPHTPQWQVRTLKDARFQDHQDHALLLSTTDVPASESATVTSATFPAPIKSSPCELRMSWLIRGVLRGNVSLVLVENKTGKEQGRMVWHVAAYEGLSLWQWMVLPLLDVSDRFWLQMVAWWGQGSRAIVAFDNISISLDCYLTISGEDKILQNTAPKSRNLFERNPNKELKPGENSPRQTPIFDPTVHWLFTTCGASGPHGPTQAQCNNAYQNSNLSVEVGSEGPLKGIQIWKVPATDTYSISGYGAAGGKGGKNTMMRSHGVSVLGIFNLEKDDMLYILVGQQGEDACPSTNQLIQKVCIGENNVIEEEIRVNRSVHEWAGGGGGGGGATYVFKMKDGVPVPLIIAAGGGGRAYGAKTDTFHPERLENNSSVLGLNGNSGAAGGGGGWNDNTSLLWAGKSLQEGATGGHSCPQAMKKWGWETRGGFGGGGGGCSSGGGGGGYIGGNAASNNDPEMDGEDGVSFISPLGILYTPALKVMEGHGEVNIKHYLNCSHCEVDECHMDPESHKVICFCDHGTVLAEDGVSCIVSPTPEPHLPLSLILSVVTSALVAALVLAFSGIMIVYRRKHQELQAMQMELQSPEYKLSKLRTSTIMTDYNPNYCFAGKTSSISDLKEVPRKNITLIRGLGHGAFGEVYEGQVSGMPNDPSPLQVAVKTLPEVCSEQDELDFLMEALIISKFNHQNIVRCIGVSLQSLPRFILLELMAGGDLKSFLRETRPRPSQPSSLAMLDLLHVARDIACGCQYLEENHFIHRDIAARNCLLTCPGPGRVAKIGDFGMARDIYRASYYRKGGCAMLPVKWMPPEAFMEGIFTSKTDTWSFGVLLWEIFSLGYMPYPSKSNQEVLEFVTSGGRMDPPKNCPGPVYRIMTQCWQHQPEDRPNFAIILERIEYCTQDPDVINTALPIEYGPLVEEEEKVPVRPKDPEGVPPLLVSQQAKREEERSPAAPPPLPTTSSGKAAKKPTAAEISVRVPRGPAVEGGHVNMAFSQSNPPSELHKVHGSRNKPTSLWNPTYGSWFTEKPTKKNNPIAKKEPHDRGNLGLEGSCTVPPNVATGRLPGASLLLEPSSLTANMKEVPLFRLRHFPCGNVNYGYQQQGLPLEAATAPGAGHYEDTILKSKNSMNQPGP

With `NS(=O)(=O)c1cccc(N/C=C2\C(=O)Nc3ccccc32)c1`, the inhibition in [1] came to 8.55%; in test [2], 5.67%; in [3] it was 11%; in test [4], 3.17%; in test [5], 10.9%; in [6], 2.94%. The inhibition is 12.7% in test [7]; 4.2% in test [8]; 13.3% in test [9]; -7.48% in test [10]; -2.91% in test [11]; 2.39% in test [12]. For the same molecule, the inhibition in test [13] amounted to 8.59%; in test [14] it was 2.23%; in test [15], 5.84%; in [16] it was 3.79%; in [17], 5.69%; in test [18], 0.73%. The inhibition is -0.4% in [19] and 3.86% in test [20].
For `NS(=O)(=O)c1ccc(N/N=C2\C(=O)Nc3ccc(C(=O)NCc4ccncc4)cc32)cc1`, the inhibition stood at 12.8% in test [1]; 4.33% in test [2]; 19.1% in test [3]; 2.78% in test [4]; 15.2% in test [5]; 1.39% in test [6]. The inhibition in [7] was 4.24%; in test [8], 2.79%; in test [9] it was 9.41%; in test [10] it was -1.05%; in [11], -5.22%; in test [12], 2.64%. Also, the inhibition was 13.4% in test [13]; -3.52% in test [14]; 4.33% in [15]; 1.97% in [16]; 4.41% in [17]; 0.85% in test [18]. The values for the inhibition in [19] and in test [20] were 0.4% and 2.94%, respectively.
`CS(=O)(=O)Nc1ccc(-c2ccc3c(NC(=O)C4CC4)n[nH]c3c2)cc1`: the inhibition in test [1] was found to be 16.9%; in test [2], 5.2%; in [3] it was 9.04%; in test [4], 3.79%; in test [5], 9.67%; in test [6], 3.16%. Also, the inhibition in [7] was 11%; in test [8], 2.46%; in [9] it was 4.71%; in test [10], -3.54%; in [11] it was 0.24%; in test [12], 2.19%. For the same molecule, the inhibition in [13] is 9.5%; in test [14] it was -5.43%; in [15], 4.64%; in test [16], 1.77%; in test [17], 2.53%; in test [18] it was 1%. Besides, the inhibition in test [19] stood at 1.7%; in test [20] it was 3.59%.
Consider `CNC(=O)c1cncc(/C=C/c2ccccc2C)c1`, for which the inhibition was 4.28% in [1]; 6.17% in [2]; 31.7% in test [3]; 5.99% in [4]; 25.9% in test [5]; 4.09% in test [6]. The inhibition in [7] was 4.22%; in test [8], 6.78%; in test [9], 16.1%; in [10] it was -3.18%; in test [11], -5.59%; in test [12], 2.89%. The inhibition in test [13] was 6.2%; in test [14], 0.93%; in [15] it was 16.1%; in test [16] it was 4.25%; in [17], 14.5%; in test [18], 0.03%. For the same molecule, the figures for the inhibition in test [19] and in test [20] were 1.29% and 4.87%, respectively.
Consider `CN1CCC(C(=O)Nc2n[nH]c3nc(-c4ccc(O)cc4)c(Br)cc23)CC1`, for which the inhibition in [1] was 22.5% and 15.6%; in test [2], 3.92% and 2.19%; in test [3], 15.1% and 9.74%; in [4] it was 0.28% and 3.94%; in test [5] it was 10.7% and 12.2%; in [6], 2.7% and 5.6%. The inhibition in test [7] is 31.6% and 35.4%; in test [8] it was -0.95% and 2.31%; in [9] it was 4.33% and 4.83%; in test [10], -5.65% and -3.46%; in test [11] it was -2.51% and -3.39%; in test [12] it was -0.49% and 1.32%. Moreover, the inhibition was 0.8% and 4.39% in test [13]; 4.12% and 2.58% in test [14]; 3.63% and 4.39% in [15]; 4.15% and 1.12% in test [16]; 9.38% and 6.4% in test [17]; -3.39% and 0.29% in test [18]. In addition, the inhibition in test [19] is -2.64% and 0.46%; in test [20], -0.63%.
As to `CC1=C(C(=O)Nc2ccc3[nH]ncc3c2)C(c2ccc(F)cc2)N=C(c2ccc(C(F)(F)F)nc2)N1` (stereo not given), the inhibition in test [1] was 2.27%; in [2], 3.86%; in test [3] it was 2.79%; in test [4], 3.97%; in test [5], 10.4%; in test [6], 4.23%. Also, the inhibition was 4.29% in [7]; 3.72% in [8]; 8.41% in test [9]; -1.91% in test [10]; -0.71% in test [11]; 2.98% in [12]. The inhibition in test [13] is 3.72%; in [14], -0.04%; in test [15], 3.01%; in test [16], 2.13%; in test [17], 3.49%; in [18] it was 0.06%. Moreover, the inhibition was found to be 0.16% in test [19] and 1.42% in test [20].
On to `Cc1nnc(-c2cccc(-c3ccc(C(=O)NCC4CC4)cc3)c2)o1`, for which the inhibition in test [1] amounted to 5.17%; in test [2] it was 2.61%; in [3], 4.27%; in test [4], 5.41%; in test [5], 9.95%; in [6], 3.15%. Further, the inhibition in test [7] was 5.21%; in test [8], 3.81%; in test [9], 9.01%; in [10], -9.15%; in test [11] it was -8.4%; in test [12] it was 3.6%. In addition, the inhibition in test [13] was 1.41%; in test [14], -0.51%; in test [15], 5.89%; in test [16] it was 6.64%; in [17], 7.36%; in test [18], 0.03%. The inhibition worked out at 1.05% in [19] and 7.99% in test [20].
